We go through one sequence from paper PMC7862700, “An all-to-all approach to the identification of sequence-specific readers for epigenetic DNA modifications on cytosine”.

Holding throughout (assay): DAPPL (digital affinity profiling via proximity ligation, sequencing); 10 mM Tris-HCl pH 7.5, 50 mM NaCl, 1 mM DTT, 4% glycerol, room temperature, 30 min; GST-TFs on glutathione beads, 16-mer random dsDNA library, 0.1% formaldehyde crosslink after washing; high values mean tight binding
Settings in all cases: protein: recombinant; tags: N-terminal GST; dsDNA, one strand shown

In one assay the target is T1, ELK1 (Homo sapiens, UniProt P19419 1-428).
T1 sequence: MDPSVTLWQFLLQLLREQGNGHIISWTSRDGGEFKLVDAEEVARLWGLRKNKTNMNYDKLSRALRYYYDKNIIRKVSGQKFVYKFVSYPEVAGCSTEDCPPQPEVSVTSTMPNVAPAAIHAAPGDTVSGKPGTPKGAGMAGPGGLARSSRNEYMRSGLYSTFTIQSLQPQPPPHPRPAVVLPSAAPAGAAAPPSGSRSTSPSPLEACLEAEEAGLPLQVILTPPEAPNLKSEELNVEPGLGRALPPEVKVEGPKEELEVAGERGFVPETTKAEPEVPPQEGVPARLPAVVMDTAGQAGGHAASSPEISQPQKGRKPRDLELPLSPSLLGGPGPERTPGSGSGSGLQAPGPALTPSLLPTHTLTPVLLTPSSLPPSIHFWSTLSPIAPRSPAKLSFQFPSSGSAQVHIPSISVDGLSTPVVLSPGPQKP
A digest of the protocol:
(§1)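 Sequencing on an Illumina NextSeq500 followed washing, crosslinking with 0.1% formaldehyde, proximity ligation (BsaI/T4 ligase, 1 h, 37 °C) and PCR amplification of pools that had been incubated for 30 min at room temperature with 200 nmole of a random double-stranded 16-mer DNA library in Tris/NaCl/DTT/glycerol buffer. Each pool held DNA-barcoded human transcription factors, expressed in yeast as GST fusions and captured on glutathione beads, plus a tag-only sample. Binding signal is a hexamer's read frequency for a factor divided by its frequency in the tag-only sample.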

The target of another assay is T2, GABPA (Homo sapiens, UniProt Q06546 1-454).
T2 sequence: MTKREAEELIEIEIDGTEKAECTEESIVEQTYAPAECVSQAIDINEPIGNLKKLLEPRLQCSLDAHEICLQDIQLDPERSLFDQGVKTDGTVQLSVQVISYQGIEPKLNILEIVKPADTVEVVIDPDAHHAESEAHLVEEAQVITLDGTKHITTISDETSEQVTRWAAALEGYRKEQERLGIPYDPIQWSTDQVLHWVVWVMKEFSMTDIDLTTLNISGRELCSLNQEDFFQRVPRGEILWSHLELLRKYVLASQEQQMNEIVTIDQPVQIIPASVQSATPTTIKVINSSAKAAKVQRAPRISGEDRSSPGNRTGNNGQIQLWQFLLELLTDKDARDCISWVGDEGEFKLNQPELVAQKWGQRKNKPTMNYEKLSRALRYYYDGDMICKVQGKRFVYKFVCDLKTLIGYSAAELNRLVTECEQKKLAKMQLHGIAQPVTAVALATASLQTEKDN
The gist of the method:
as §1

Another assay deals with T3, ERG (Homo sapiens, UniProt P11308 1-479).
T3 sequence: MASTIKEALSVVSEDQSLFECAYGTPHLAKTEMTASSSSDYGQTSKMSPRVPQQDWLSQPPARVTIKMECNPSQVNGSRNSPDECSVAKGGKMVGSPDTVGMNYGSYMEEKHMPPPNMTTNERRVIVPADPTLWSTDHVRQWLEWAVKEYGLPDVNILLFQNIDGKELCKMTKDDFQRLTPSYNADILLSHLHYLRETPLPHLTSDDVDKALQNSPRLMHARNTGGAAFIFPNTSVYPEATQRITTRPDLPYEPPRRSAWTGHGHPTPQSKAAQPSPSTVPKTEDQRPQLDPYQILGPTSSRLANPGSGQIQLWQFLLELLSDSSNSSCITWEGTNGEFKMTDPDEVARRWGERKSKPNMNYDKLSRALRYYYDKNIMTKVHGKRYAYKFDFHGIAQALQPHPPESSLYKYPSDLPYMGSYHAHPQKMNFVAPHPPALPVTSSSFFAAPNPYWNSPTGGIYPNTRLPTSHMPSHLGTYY
The gist of the method:
as §1

In another assay the target is ELF1 (Homo sapiens, UniProt P32519 1-619). A digest of the protocol:
as §1

In another assay the target is SPIB (Homo sapiens, UniProt Q01892 1-262). The gist of the method: as §1
Sequence of SPIB (Q01892 whole entry): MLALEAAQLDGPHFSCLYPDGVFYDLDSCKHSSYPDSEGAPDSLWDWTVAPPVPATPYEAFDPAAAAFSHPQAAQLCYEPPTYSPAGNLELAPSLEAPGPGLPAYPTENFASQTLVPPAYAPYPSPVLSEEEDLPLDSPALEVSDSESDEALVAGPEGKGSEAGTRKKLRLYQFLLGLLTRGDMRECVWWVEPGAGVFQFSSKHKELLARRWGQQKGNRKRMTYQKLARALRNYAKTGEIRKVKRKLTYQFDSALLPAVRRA
A further assay deals with T4, SPIC (Homo sapiens, UniProt Q8N5J4 1-248).
T4 sequence: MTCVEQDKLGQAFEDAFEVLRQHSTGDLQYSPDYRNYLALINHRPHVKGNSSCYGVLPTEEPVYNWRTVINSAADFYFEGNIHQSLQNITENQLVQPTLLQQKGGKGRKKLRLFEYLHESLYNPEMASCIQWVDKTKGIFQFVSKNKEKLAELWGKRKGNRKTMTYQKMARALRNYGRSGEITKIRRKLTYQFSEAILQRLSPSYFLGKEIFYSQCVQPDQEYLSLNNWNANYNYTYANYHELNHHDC
A digest of the protocol:
as §1

The target in the next assay is ELF4 (Homo sapiens, UniProt Q99607 1-663). The gist of the method:
as §1

In a further assay the target is T5, ELK4 (Homo sapiens, UniProt P28324-2 1-405).
T5 sequence: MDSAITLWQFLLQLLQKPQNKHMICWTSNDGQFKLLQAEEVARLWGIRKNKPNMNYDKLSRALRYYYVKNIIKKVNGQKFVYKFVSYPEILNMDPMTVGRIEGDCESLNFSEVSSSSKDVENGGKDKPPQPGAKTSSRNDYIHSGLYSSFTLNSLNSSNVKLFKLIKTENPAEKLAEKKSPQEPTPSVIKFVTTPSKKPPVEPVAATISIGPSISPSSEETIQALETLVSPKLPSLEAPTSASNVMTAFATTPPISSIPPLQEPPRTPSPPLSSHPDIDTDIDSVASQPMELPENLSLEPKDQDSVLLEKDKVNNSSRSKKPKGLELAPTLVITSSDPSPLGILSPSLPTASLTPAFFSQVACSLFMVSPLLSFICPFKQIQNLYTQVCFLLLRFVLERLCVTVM
The gist of the method:
as §1

A further assay has as its target T6, ELF3 (Homo sapiens, UniProt P78545 1-371).
T6 sequence: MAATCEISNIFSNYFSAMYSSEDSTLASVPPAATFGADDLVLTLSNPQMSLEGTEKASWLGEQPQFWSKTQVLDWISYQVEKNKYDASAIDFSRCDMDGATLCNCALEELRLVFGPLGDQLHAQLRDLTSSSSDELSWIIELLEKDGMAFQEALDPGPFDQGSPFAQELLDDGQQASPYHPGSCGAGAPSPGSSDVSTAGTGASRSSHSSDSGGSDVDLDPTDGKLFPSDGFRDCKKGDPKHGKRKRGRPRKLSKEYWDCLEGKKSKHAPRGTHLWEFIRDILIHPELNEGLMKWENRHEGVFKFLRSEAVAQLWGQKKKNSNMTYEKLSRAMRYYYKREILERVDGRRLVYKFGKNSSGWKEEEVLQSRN
The gist of the method:
as §1

For another assay, the target named is ETV1 (Homo sapiens, UniProt P50549 1-477). A digest of the protocol: as §1
Sequence of ETV1 (P50549 whole entry): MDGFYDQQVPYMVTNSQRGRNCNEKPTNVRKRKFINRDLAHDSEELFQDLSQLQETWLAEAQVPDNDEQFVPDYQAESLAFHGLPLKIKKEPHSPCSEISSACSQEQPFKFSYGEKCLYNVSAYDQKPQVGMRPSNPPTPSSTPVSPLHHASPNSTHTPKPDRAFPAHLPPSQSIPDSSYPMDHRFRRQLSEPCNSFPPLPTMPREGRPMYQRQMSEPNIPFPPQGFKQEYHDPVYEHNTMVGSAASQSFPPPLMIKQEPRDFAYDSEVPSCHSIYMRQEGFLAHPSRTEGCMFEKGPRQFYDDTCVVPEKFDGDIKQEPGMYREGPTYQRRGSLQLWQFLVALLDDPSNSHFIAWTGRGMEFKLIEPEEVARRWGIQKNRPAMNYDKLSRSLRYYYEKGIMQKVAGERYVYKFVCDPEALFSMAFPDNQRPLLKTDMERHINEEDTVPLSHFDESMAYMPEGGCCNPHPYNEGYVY
For another assay, the target named is T7, ERF (Homo sapiens, UniProt P50548 1-548).
T7 sequence: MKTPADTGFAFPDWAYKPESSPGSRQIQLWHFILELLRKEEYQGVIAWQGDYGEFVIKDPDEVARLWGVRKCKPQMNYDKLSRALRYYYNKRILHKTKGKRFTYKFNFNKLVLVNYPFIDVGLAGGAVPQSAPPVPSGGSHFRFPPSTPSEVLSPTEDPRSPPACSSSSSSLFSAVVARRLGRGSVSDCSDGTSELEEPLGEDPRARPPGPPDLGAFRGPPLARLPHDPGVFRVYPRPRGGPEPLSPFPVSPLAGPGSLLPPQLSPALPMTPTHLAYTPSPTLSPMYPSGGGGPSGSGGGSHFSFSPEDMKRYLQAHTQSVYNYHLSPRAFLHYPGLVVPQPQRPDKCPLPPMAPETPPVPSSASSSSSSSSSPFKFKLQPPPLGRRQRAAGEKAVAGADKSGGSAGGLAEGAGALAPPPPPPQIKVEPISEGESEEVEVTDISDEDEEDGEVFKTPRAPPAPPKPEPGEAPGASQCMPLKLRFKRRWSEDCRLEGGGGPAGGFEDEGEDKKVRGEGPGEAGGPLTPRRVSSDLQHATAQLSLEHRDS
A digest of the protocol: as §1

A further assay concerns the target T8, ETV3L (Homo sapiens, UniProt Q6ZN32 1-361).
T8 sequence: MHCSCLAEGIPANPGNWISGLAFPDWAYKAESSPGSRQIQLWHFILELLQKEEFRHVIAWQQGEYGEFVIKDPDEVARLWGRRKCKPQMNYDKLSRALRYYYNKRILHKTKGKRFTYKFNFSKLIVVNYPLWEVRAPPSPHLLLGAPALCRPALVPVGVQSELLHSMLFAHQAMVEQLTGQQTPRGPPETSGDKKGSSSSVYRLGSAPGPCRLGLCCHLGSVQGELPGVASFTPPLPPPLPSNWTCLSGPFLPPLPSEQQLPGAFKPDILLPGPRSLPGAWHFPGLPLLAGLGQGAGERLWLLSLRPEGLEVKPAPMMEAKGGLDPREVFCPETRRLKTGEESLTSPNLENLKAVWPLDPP
The gist of the method:
as §1

In a further assay the target is T9, ETS2 (Homo sapiens, UniProt P15036 1-469).
T9 sequence: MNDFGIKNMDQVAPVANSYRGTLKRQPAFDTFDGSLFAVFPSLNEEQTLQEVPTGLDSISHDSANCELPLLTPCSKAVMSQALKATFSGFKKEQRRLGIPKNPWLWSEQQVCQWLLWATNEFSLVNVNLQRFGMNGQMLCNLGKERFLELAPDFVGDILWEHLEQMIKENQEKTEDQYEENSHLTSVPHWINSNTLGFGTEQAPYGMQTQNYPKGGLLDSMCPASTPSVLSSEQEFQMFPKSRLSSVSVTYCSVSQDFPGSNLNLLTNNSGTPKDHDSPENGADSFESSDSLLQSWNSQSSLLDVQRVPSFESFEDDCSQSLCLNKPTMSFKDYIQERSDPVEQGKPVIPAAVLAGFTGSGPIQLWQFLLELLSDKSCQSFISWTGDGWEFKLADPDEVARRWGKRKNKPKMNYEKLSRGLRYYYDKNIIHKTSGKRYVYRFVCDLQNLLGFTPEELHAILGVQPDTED
The gist of the method:
as §1

The target in another assay is T10, ETV7 (Homo sapiens, UniProt Q9Y603 1-341).
T10 sequence: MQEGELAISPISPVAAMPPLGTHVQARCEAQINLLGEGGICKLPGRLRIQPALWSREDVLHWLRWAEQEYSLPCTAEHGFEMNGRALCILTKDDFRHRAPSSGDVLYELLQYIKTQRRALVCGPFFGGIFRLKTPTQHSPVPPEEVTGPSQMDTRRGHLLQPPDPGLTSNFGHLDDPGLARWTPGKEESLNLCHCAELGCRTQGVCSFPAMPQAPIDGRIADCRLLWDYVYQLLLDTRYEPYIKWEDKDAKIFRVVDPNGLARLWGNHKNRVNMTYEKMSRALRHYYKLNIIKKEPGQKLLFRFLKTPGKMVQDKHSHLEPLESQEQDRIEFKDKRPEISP
A digest of the protocol:
as §1

A further assay addresses T11, ETV3 (Homo sapiens, UniProt P41162-2 1-143).
T11 sequence: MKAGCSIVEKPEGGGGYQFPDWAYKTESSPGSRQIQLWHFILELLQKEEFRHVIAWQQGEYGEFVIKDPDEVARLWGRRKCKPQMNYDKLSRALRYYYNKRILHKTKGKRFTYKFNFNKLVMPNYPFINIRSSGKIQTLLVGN
The gist of the method:
as §1

Another assay has as its target ETV6 (Homo sapiens, UniProt P41212 1-452). The gist of the method:
as §1

Sequence of ELF1 (P32519 whole entry): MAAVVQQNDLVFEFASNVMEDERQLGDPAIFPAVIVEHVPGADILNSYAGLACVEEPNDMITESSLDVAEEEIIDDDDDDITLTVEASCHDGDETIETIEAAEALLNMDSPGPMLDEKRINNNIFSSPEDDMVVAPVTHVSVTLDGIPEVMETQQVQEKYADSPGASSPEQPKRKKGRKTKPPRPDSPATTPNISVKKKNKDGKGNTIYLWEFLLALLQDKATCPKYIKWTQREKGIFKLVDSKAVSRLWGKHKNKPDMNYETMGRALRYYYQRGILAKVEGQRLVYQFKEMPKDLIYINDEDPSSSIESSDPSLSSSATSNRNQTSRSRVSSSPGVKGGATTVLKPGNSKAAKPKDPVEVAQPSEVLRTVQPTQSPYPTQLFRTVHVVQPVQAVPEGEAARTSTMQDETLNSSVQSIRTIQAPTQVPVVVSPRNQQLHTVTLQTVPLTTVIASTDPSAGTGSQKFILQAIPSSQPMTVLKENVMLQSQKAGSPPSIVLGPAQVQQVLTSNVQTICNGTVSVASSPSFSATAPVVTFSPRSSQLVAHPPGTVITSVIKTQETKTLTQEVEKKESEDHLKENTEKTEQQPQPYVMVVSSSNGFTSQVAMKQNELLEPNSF
Sequence of ELF4 (Q99607 whole entry): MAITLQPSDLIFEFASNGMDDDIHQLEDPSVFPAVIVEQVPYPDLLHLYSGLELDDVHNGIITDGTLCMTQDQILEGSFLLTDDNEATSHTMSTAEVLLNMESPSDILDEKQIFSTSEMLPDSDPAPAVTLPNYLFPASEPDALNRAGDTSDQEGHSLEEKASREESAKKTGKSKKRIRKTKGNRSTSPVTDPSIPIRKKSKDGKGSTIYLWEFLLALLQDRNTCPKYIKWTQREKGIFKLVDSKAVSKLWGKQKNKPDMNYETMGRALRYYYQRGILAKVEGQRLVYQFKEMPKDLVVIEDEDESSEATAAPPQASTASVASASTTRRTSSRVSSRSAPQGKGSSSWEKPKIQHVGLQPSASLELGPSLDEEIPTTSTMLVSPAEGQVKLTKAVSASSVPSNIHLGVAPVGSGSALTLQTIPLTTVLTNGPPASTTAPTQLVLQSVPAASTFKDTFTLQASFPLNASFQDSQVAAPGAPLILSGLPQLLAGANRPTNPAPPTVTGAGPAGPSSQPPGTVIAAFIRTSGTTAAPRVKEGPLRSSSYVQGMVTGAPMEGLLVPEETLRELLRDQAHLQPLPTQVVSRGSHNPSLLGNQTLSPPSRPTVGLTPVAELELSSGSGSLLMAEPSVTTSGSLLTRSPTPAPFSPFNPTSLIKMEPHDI
Sequence of ETV6 (P41212 whole entry): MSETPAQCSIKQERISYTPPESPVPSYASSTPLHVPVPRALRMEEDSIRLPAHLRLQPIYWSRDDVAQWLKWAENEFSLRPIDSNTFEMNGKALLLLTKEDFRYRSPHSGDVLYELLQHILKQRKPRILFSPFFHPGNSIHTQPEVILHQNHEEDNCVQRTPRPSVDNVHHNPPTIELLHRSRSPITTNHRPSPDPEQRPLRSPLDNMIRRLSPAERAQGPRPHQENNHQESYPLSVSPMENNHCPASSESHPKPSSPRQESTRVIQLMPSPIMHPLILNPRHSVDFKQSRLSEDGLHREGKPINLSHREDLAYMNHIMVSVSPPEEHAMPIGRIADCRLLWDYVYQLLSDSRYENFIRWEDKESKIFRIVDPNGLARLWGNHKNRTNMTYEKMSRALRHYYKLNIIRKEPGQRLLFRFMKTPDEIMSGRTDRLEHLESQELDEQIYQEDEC

Consider TCAATC, for which the binding signal with ELK1 was 1.08 fold enrichment (6-mer frequency, TF over GST control); in the assay with GABPA, 1.13 fold enrichment (6-mer frequency, TF over GST control); with ERG it was 1.04 fold enrichment (6-mer frequency, TF over GST control); with ELF1 it was 1.07 fold enrichment (6-mer frequency, TF over GST control); in the assay with SPIB, 1.04 fold enrichment (6-mer frequency, TF over GST control); in the assay with SPIC, 1.1 fold enrichment (6-mer frequency, TF over GST control). Besides, the binding signal with ELF4 is 1.06 fold enrichment (6-mer frequency, TF over GST control); with ELK4, 1.03 fold enrichment (6-mer frequency, TF over GST control); in the assay with ELF3 it was 1.09 fold enrichment (6-mer frequency, TF over GST control); with ETV1, 1.04 fold enrichment (6-mer frequency, TF over GST control); in the assay with ERF, 1.09 fold enrichment (6-mer frequency, TF over GST control); in the assay with ETV3L it was 1.05 fold enrichment (6-mer frequency, TF over GST control). Further, the binding signal with ETS2 is 1.04 fold enrichment (6-mer frequency, TF over GST control); with ETV7, 1.01 fold enrichment (6-mer frequency, TF over GST control); with ETV3, 1.01 fold enrichment (6-mer frequency, TF over GST control); in the assay with ETV6, 1.06 fold enrichment (6-mer frequency, TF over GST control).
